# Where “and” joins values, the source holds several entries; their conditions need not be identical. Equal values may be shown once. Calls of active or inactive are those of the source. Rule as the data show it, unless noted: active = inhibition above about 80%; inactive = the rest.
# Legend:
# [1] = growth inhibition, single agents and combos, UWB1.289, cell-based, BGB or cisplatin combos, synergistic combos for chromothripsis tumors (AID 1671456); conditions: UWB1.289 ovarian carcinoma cells, stronger effect = higher value;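 also: cells exposed to compound for four days; 0% = vehicle DMSO and 100% = killing by high DMSO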
# [2] = growth inhibition, single agents and combos, LFS_MB_2R, cell-based, cisplatin combos, synergistic combos for chromothripsis tumors (AID 1671457); conditions: LFS_MB_2R medulloblastoma cells, stronger effect = higher value;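 also: cells exposed to compound for four days before readout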
# [3] = growth inhibition, MDA-MB-436, cell-based, BGB or cisplatin combos, synergistic combos for chromothripsis tumors (AID 1671458; call rule not given here;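 also: cells exposed for 96 hours; 0% = vehicle DMSO and 100% = killing by high DMSO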); conditions: MDA-MB-436 breast carcinoma growth inhibition, drug combinations, stronger effect = higher value
# [4] = UWB1.289_BRCA1 ovarian cancer growth, cell-based, BGB or cisplatin combinations (AID 1671459); conditions: UWB1.289 BRCA1 ovarian carcinoma, drug combinations, stronger effect = higher value
# [5] = drug combination toxicity in non-malignant astrocytes – cell-based, BGB or cisplatin IC20 combos, cytotoxicity control for chromothriptic childhood tumor combination screen (AID 1671460); conditions: Human astrocytes, viability inhibition, drug combinations, at 0.5 µM, stronger effect = higher value;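 also: cells exposed to compounds for 96 hours before viability readout; 0% = vehicle and 100% = killing control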
# [6] = BT084 cell growth, single and combined drugs, ICGC_MB145, cisplatin and BGB IC40 combos (AID 1671461); conditions: BT084 medulloblastoma cells, drug combinations, stronger effect = higher value;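 also: cells exposed to drugs for 96 hours; 0% = vehicle DMSO and 100% = high DMSO full killing control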
# [7] = RCMB18 cell growth, single agent and combined, cisplatin and BGB IC40 combos (AID 1671462); conditions: RCMB18 medulloblastoma cells, stronger effect = higher value;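 also: cells exposed to compound for four days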
# [8] = CRL1545 cell growth, single agent and combined, cisplatin and BGB IC20 combos (AID 1671464); conditions: CRL1545 osteosarcoma cells, stronger effect = higher value;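 also: cells exposed to compound for 96 hours before readout; 0% = vehicle DMSO and 100% = high DMSO killing control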
# [9] = measured here: inhibition with BGB combination, at 0.05 µM
# [10] = measured here: inhibition with cisplatin combination, at 0.05 µM
# [11] = measured here: combination with cisplatin, at 0.5 µM
# [12] = measured here: combination with cisplatin, at 5 µM
# [13] = measured here: BGB combination, at 0.5 µM
# [14] = measured here: BGB combination, at 5 µM
# [15] = measured here: cisplatin combination, at 0.5 µM
# [16] = measured here: cisplatin combination, at 5 µM
# [17] = BGB combination, concentration series, at 5 µM
# [18] = cisplatin combination, concentration series, at 5 µM
# [19] = measured here: combo with BGB IC20
# [20] = measured here: combo with cisplatin IC20
# [21] = cisplatin combination, at 0.5 µM
# [22] = measured here: BGB IC40 combination 0.05 uM, at 0.05 µM
# [23] = measured here: BGB IC40 combination, at 0.05 µM
# [24] = measured here: with BGB IC20 combination, at 0.5 µM
# [25] = measured here: with cisplatin IC20 combination, at 0.5 µM
smiles,measurement,setting,value
O=C(O)P(=O)(O)O,inhibition,[1]; at 0.5 µM,-11.3% (inactive)
same,inhibition,[1]; [9],-27.2%
same,inhibition,[1]; [10],-24%
same,inhibition,[2]; at 0.5 µM,-19.3% (inactive)
same,inhibition,[2]; [11],-14.2%
same,inhibition,[2]; [12],-18.5%
same,inhibition,[3]; at 0.5 µM,-30.5% (inactive)
same,inhibition,[3]; [13],-34.2%
same,inhibition,[3]; [14],-30.6%
same,inhibition,[3]; [15],-45.7%
same,inhibition,[3]; [16],-24.2%
same,inhibition,[4]; [17],-19.2%
same,inhibition,[4]; at 0.5 µM,-15.7% (inactive)
same,inhibition,[4]; [18],-10.9%
same,inhibition,[5],0.14% (inactive)
same,inhibition,[5]; [19],1.18%
same,inhibition,[5]; [20],-8.98%
same,inhibition,[6]; at 0.5 µM,-21.4% (inactive)
same,inhibition,[6]; [21],-13.9%
same,inhibition,"[6]; cisplatin combination, at 5 µM",-72.5%
same,inhibition,[6]; [22],11.4%
same,inhibition,"[6]; single agent, at 5 µM",-13.1%
same,inhibition,[7]; at 0.5 µM,-28.6% (inactive)
same,inhibition,"[7]; cisplatin combo, at 5 µM",-9.59%
same,inhibition,[7]; [23],-13.4%
same,inhibition,[7]; [11],-44.4%
same,inhibition,"[7]; single agent, at 5 µM",-27.5%
same,inhibition,[8]; at 0.5 µM,-83.7% (inactive)
same,inhibition,[8]; [24],-15.5%
same,inhibition,[8]; [25],-118%
same,inhibition,"[8]; single agent, at 0.05 µM",-51.7%
same,inhibition,"[8]; single agent, at 5 µM",-82.1%
CN(C)/N=N/c1nc[nH]c1C(N)=O,inhibition,[1]; at 0.5 µM,18.9% (inactive) and 3.21% (inactive)
same,inhibition,[1]; [9],0.064% and -13.3%
same,inhibition,[1]; [10],3.6% and -43.6%
same,inhibition,[2]; at 0.5 µM,10.1% (inactive) and -20.6% (inactive)
same,inhibition,[2]; [11],14.2% and -25.1%
same,inhibition,[2]; [12],-36.9% and -16%
same,inhibition,[3]; at 0.5 µM,1.6% (inactive) and -18.5% (inactive)
same,inhibition,[3]; [13],7.15% and -18%
same,inhibition,[3]; [14],1.32% and -19%
same,inhibition,[3]; [15],0.111% and -24.2%
same,inhibition,[3]; [16],-5.49% and -14.5%
same,inhibition,[4]; [17],47.3% and 36.9%
same,inhibition,[4]; at 0.5 µM,15.9% (inactive) and 4.03% (inactive)
same,inhibition,[4]; [18],53.7% and 25.2%
same,inhibition,[5],-0.79% (inactive) and 0.55% (inactive)
same,inhibition,[5]; [19],-3.87% and 2.32%
same,inhibition,[5]; [20],-4.67% and -1.77%
same,inhibition,[6]; at 0.5 µM,-1.62% (inactive) and -14.7% (inactive)
same,inhibition,[6]; [21],-8.23% and -62.9%
same,inhibition,"[6]; cisplatin combination, at 5 µM",1.87% and -8.42%
same,inhibition,[6]; [22],46.6% and -5.42%
same,inhibition,"[6]; single agent, at 5 µM",-9.68% and -13.7%
same,inhibition,[7]; at 0.5 µM,-1.34% (inactive) and -9.83% (inactive)
same,inhibition,"[7]; cisplatin combo, at 5 µM",6.92% and -42.9%
same,inhibition,[7]; [23],-11.2% and -7.61%
same,inhibition,[7]; [11],10.1% and -9.31%
same,inhibition,"[7]; single agent, at 5 µM",3.33% and -8.99%
same,inhibition,[8]; at 0.5 µM,-2.87% (inactive) and -54.9% (inactive)
same,inhibition,[8]; [24],-14.8% and -42.6%
same,inhibition,[8]; [25],0.906% and -63.6%
same,inhibition,"[8]; single agent, at 0.05 µM",-1.35% and -67.8%
same,inhibition,"[8]; single agent, at 5 µM",10.4% and -50.2%

# Source: PubChem BioAssay
